Inconclusive results are not listed. Values without a mark were called inactive. Activity calls are given as the source filed them. The call rests on the fitted dose curve; in most records, active means well fitted curve in either direction with a large enough effect (not every such curve was filed as active); inconclusive means small, poorly fitted or top-dose-only effect, or another doubt; inactive means flat fitted curve, though single readings scatter.
On the % scale 0 is the no-effect control and ±100 the full control effect.

This test in a line: AP1 Signaling Pathway (AID 357). To be noted: ME-180 (cervical carcinoma) AP-1-bla reporter, EGF-induced, beta-lactamase ratio, 5 h; series mostly up to 17.2 µM; activity change, negative = inhibition: at the top concentration. The gist of the method: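 AP-1-bla ME-180 cells, Opti-MEM + 0.5% dialyzed FBS, plated overnight 37 °C. Cpd titration + EC50 EGF, 5 h 37 °C. CCF4 2.5 h RT; ex 405, em 460/530 ratio → %activity, AC50.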
Regarding `CC(C)N(CCC(C(N)=O)(c1ccccc1)c1ccccn1)C(C)C` (configuration not stated), the “activity change, negative = inhibition” value is 3.98%.
For `C[C@]12CCC(=O)C=C1CC[C@@H]1[C@@H]2CC[C@]2(C)C(=O)CC[C@@H]12`, the “activity change, negative = inhibition” value is 9.47%.
On the same count and under the same terms, as for `COc1ccc2c(c1)C13CCCC[C@@H]1C(C2)N(C)CC3` (some centres not stated), the figure is 12.7%.
Take `O=C(O)CCCc1ccc(N(CCCl)CCCl)cc1`: the result was inactive.
As to `O=c1[nH]oc2c1CCNC2`, the outcome was inactive.
On to `CCCCC/C=C\C/C=C\C/C=C\C/C=C\CCCC(=O)NCC(=O)O`, for which the “activity change, negative = inhibition” value is -3.65% [at 38 µM].
Same read-out and setting: in the case of `COc1c2c(cc3c1OCO3)CCN(C)C2` it was 2.98%; in that of `CNC(C)(C)Cc1ccccc1`, -8.83%.
Regarding `CCC1(CC)C(=O)C=CNC1=O`, the “activity change, negative = inhibition” value is 2.12%.
On the same count and under the same terms, as for `[N-]=[N+]=CC(=O)OC[C@H](N)C(=O)O`, the figure is 13.4%.
`C[N+]1(C)[C@@H]2CC(OC(=O)[C@H](CO)c3ccccc3)C[C@H]1[C@@H]1O[C@@H]12` (some centres not stated): the “activity change, negative = inhibition” value is 5.16%.
In the case of `CC(C)c1cccc(C(C)C)c1O`, the outcome was inactive.
`CC(NC(C)(C)C)C(=O)c1cccc(Cl)c1` (configuration not stated): the “activity change, negative = inhibition” value was -0.934%.
As to `NCCc1ccc(O)cc1`, the “activity change, negative = inhibition” value was -5.67% [at 38 µM].
Same read-out and setting: in the case of `O=P1(N(CCCl)CCCl)NCCCO1` (configuration not stated) it was 10.4% [at 38 µM].
As to `C#C[C@]1(O)CC[C@H]2[C@@H]3CCC4=CC(=O)CC[C@]4(C)[C@H]3CC[C@@]21C`, the “activity change, negative = inhibition” value is 15.1%.
Turning to `O=C(CCCN1CCC2(CC1)C(=O)NCN2c1ccccc1)c1ccc(F)cc1`, the “activity change, negative = inhibition” value was 20.8%.

The values are drawn from PubChem BioAssay (NCATS).
